# Results: publication PMC4336329 (PLoS ONE, 2015)
# The whole screen tested about 310,000 compounds, of which about 14,000 (4.5%) showed an effect of 50% or more. The effect is printed as a negative number. This is one part of a sample in which strong results are shown more often than they occur.
# Target: human ether-à-go-go-related gene (hERG) potassium channel (human, UniProt Q12809)
# Test: primary screen, population patch clamp on CHO cells stably expressing hERG; higher = less effect of the substance
# 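Further: peak tail current of the secondary pulse compared with the same well before compound.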
# human ether-à-go-go-related gene (hERG) potassium channel, sequence (Q12809 whole entry, looked up): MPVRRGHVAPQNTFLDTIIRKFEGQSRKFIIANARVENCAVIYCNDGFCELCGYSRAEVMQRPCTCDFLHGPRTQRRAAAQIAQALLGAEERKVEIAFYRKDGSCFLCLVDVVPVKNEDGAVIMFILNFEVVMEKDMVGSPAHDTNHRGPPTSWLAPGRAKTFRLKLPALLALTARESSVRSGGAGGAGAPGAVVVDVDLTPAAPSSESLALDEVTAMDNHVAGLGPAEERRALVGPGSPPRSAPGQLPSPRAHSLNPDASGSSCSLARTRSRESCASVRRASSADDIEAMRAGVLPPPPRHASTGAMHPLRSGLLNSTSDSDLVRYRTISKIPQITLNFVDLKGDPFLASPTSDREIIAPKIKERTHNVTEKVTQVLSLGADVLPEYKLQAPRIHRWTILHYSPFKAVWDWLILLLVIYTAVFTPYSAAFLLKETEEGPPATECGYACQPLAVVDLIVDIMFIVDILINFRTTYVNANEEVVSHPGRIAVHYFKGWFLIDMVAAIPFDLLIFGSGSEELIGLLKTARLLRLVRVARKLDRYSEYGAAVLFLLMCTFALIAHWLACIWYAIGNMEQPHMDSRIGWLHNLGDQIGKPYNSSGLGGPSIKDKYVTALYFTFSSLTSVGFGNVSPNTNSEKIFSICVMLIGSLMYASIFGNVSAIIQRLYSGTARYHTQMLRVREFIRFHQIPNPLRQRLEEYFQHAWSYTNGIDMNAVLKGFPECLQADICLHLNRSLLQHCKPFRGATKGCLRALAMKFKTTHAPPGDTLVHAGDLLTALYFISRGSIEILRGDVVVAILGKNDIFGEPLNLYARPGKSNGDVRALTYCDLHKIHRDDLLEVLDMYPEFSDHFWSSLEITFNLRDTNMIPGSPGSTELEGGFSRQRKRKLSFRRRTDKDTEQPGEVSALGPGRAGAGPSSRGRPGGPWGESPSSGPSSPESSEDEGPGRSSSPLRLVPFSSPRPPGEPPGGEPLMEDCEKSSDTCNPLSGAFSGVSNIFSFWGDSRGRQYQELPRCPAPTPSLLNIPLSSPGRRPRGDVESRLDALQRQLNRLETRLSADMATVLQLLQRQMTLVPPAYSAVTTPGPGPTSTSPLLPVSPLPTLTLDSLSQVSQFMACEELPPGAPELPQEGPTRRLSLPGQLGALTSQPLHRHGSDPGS
row,Compound,"hERG current change (%, negative = inhibition) at 10uM [%]"
1,COC(=O)C1=C(c2ccc(OC(F)(F)F)cc2)C[C@@H]2CC[C@H]1N2C(=O)N1CCCC1,-47.9
2,Cc1ccc(C(=O)NCc2ccco2)cc1Br,-11.5
3,O=C(Cc1cn(Cc2cccc(Cl)c2)c2ccccc12)N1CCCCCC1,-4.89
4,CCN(C(=O)COC(=O)c1[nH]c(C)c(C(C)=O)c1C)C1CCS(=O)(=O)C1 (stereo not shown),-8.32
5,CCN1CCCC1CNC(=O)C(=O)Nc1cccc(OC)c1 (stereo not shown),-1.67
6,FC(F)Oc1ccccc1/C=N/Nc1nc2ccccc2o1,33.5
7,Cc1cnc(C)c(N2CCN(Cc3cn(C)nc3-c3cccc(Cl)c3)CC2)n1,-49.6
8,Cc1nn(-c2nc3ccccc3[nH]2)c(N)c1-c1ccccc1,0.295
9,CCC1CCCN1Cn1cnc2c([nH]c3ccccc32)c1=O (stereo not shown),-62.1
10,C#CC[N+](C)(C)CCCCCCCCC.[Br-],-54.9
11,Cc1nnc(NC(=O)/C=C/c2ccco2)s1,26.3
12,Cc1ccccc1OCC(=O)NNC=O,22.9
13,CCOC(=O)C1CCCN(CCC(=O)Nc2ccccc2C)C1.Cl (stereo not shown),12.5
14,COc1ccc2ccccc2c1CNC(C)c1ccccc1.O=C(O)C(=O)O (stereo not shown),-44.4
15,O=C1Cc2ccccc2Sc2ccccc21,1.13
16,O=C(COC(=O)C12CC3CC(CC(O)(C3)C1)C2)NCCc1ccc(Cl)cc1,-10.8
17,COc1ccccc1-n1cc([C@@H]2C[C@H]3CN(c4ccccc4)C(=O)[C@]34CCCN24)cn1,-17.1
18,Cc1ccc(-n2ncc3c2CC(C)(C)CC3NC(=O)c2cc[n+]([O-])cc2)cc1 (stereo not shown),-75.4
19,O=C(OCC(=O)N1CCc2ccccc2C1)c1cccnc1Cl,-0.321
20,CCC1CCCCN1CCCNC(=O)C1CCC(CNS(=O)(=O)c2c(C)cc(C)cc2C)CC1 (stereo not shown),-68.3
21,COc1ccc(CCNC(=O)COC(=O)c2cnc(C)cn2)cc1,11.3
22,Cc1cccc(NS(=O)(=O)c2c(C)nc3scc(C)n3c2=O)c1,-65.2
23,CCOc1cc(N2CCOCC2)c(OCC)cc1NC(=O)CN1CCC(Cc2ccccc2)CC1,-3.67
24,COCC1CCCN(Cc2cn(Cc3ccccc3)nc2-c2cc3ccccc3o2)C1 (stereo not shown),-72.8
25,Cc1cc(NC(=O)CSc2cc(Cl)ccc2Cl)n(-c2ccccc2)n1,-20.2
26,CC1CCC(NC(=O)CNC(=O)c2cccs2)CC1 (stereo not shown),7.33
27,CN(Cc1nc(-c2cccs2)no1)CC1COCCO1 (stereo not shown),1.17

row,Compound,"hERG current change (%, negative = inhibition) at 10uM [%]"
1,CC1C/C(=C/c2ccncc2)C(=O)/C(=C/c2ccncc2)C1 (stereo not shown),-41.9
2,CCCCn1nc(NC(=O)CCC)c2cc3cc(OC)ccc3nc21,-3.42
3,CC(C)[C@H](NC(=O)c1ccco1)C(=O)NCc1ccccc1,25.1
4,Fc1ccc(N2CCN(C3=Nc4cccc5cccc3c45)CC2)cc1,-77
5,O=C1COc2ccc(NC(=O)c3ccccc3C(=O)O)cc2N1,21.6
6,COCCNC(=O)c1cc(-c2ccccc2)n(CC2CC(c3ccc(OC)cc3)=NO2)n1 (stereo not shown),-10.7
7,Cc1cc(NCCCN2CCOCC2)n2ncc(-c3ccccc3)c2n1,-21
8,CCOC(=O)c1c(C)[nH]c(C)c1C(=O)C(Cc1ccccc1)N(C)C.Cl (stereo not shown),4.71
9,Cc1cccc(NC(=O)c2cccc(N3C(=O)C4C5CCC(C5)C4C3=O)c2)c1C (stereo not shown),-7.75
10,CC1CCN(c2nc(N3CCCCC3)nc(N3CCCCC3)n2)CC1,9.57
11,Cc1ccc(C(=O)CSc2nnnn2C(C)C)c(C)c1,-3.38
12,CN1C[C@@H]2C(c3ccccc3)C3(c4cccnc4)CC2(C3)[C@H]1c1ccccc1 (stereo partly shown),-46.5
13,COc1ccc(/C=C2/C(=O)OCc3cc(OC)c(OC)cc32)c(OC)c1,-27.8
14,O=C(NC1CCN(C(=S)Nc2ccc(Cl)cc2)CC1)c1ccco1,-72.8
15,CC1(C)Cc2c(sc(NC(=O)c3ccc(Br)o3)c2C#N)CO1,16.6
16,CCN(CC)S(=O)(=O)c1ccc(O)c(C(=O)OCC(=O)N(C)Cc2ccccc2)c1,-55.4
17,Cc1cccc(N2N=C(C(=O)O)CCC2=O)c1,10.2
18,Nn1c(SCC(=O)NC2CCCCC2)nnc1-c1ccco1,4.3
19,Cc1ccc(N(CC(=O)NCCSCc2ccco2)S(=O)(=O)c2ccc(C)cc2)cc1,-69.7
20,COc1ccc(CN2CCCC(C(=O)c3ccc(Cl)cc3)C2)cc1Cn1cccn1 (stereo not shown),-83.9
21,O=C(Nc1c(C(=O)N2CCOCC2)oc2ccccc12)c1ccccc1Cl,0.111
22,Cc1ccc(NS(=O)(=O)c2cc(C(=O)NCc3ccccn3)ccc2Cl)cc1C,-47
23,COc1ccc(S(=O)(=O)Nc2cc(C(=O)NCCCN3CCOCC3)ccc2N2CCOCC2)cc1,25
24,S=c1nc(-c2ccccc2)n(CCN2CCOCC2)c2c1CCCC2,-13.4
25,Cc1ccc2oc(=O)n(CC(=O)O)c2c1,23.8
26,C/C(=N\NC(=O)CN1CCN(S(=O)(=O)c2ccc(C)cc2)CC1)c1ccc(O)cc1,-6.97
27,O=C(Nc1nccs1)C1CCN(S(=O)(=O)c2ccccc2)CC1,-14.1

row,Compound,"hERG current change (%, negative = inhibition) at 10uM [%]"
1,C=CCSc1nnc2n(-c3ccccc3OC)c(=O)c3c4c(sc3n12)CCC4,-64.5
2,CNCc1ccccc1Sc1cccc(O)c1.O=C(O)/C=C\C(=O)O,7.03
3,O=C(NCC(=O)N1CCN(c2ccccc2)CC1)c1ccc(Br)o1,-39.9
4,COc1ccc(-c2nnc(SCc3ccc(C(=O)O)cc3)o2)cc1OC,13.7
5,COC(=O)c1cc2c(ccn2-c2ccc(F)cc2)n1CC(=O)OC(C)C,27.3
6,COc1ccc(S(=O)(=O)N2CCOCC2)cc1C(=O)NCC(c1ccco1)N1CCCC1 (stereo not shown),3
7,COc1ccc(CN2CCN(Cc3cc4ccccc4o3)CC2CCO)cc1C (stereo not shown),-40.4
8,O=C1C=C(Nc2ccc(O)cc2)C(=O)c2ccccc21,4.35
9,COc1cc2c(=O)n(Cc3ccccc3)c(=O)n(CC(=O)NCCc3ccccc3)c2cc1OC,0.36
10,CC(=O)c1cccc(OCC(O)CN2CCN(C(=O)c3ccco3)CC2)c1 (stereo not shown),-2.19
11,COc1ccc(OC)c(C(=O)COC(=O)c2c(OC)cccc2OC)c1,8.03
12,Cl.OC(COc1ccc2c(c1)OCO2)CN1CCCC1 (stereo not shown),5.48
13,O=C(Nc1ccccc1C(=O)N1CCN(CCO)CC1)c1cccc([N+](=O)[O-])c1,7
14,COc1cc2nc(C3CCC3)n(NC(=O)C(OC(C)=O)c3ccccc3)c(=O)c2cc1OC (stereo not shown),9.45
15,CC(=O)c1ccc(OCC(=O)N2CCCC(N3CCN(c4ccccc4C)CC3)C2)cc1 (stereo not shown),-75.2
16,O=C(Nc1ccc2c(c1)OCO2)C1CCN(C(=O)c2ccc([N+](=O)[O-])cc2)CC1,-84.2
17,N=c1c(C(=O)NCc2ccco2)cc2c(=O)n3ccccc3nc2n1CC1CCCO1 (stereo not shown),-76
18,CN(Cc1cn[nH]c1-c1ccc(-c2ccccc2)cc1)CC1CCOCC1,-46.2
19,COc1ccc(NC(=S)NCc2ccc3c(c2)cc(C)n3C)cc1,5.5
20,C[n+]1c2n(c3ccccc31)N=C(c1ccc(Br)cc1)CS2.[Br-],-69.5
21,O=C(NCc1ccccc1)C1CCC(=O)N(CC2CCCCC2)C1 (stereo not shown),9.03
22,O=C(/C=C(/c1ccc(Cl)cc1)n1cncn1)c1ccccc1,-27.5
23,Cc1cc(C)c(S(=O)(=O)Nc2ccc(OCC(=O)O)cc2)c(C)c1,6.93
24,COC(=O)[C@H]1C[C@@H]1[C@H](NC(=O)c1cc(C)on1)c1ccccc1,10.3
25,CCC(C)Sc1cc(-c2nc3ccc(C)cn3c2NCc2ccccc2)ccc1OC.O=C(O)C(F)(F)F (stereo not shown),-1.12
